Pf growth 48h: Primary qHTS for delayed death inhibitors of the malarial parasite plastid, 48 hour incubation | P. falciparum luciferase growth in erythrocytes, 48 h | Potency, µM (top dose mostly 28.7 µM), for the others: top-dose activity change, negative = inhibition, most hits filed as inhibitors | hit rate 5.9% among 310,000; also: % is scaled to controls: 0 for no effect and ±100 for the full control effect
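Here the parasites carry a stable luciferase gene and grow inside erythrocytes in Albumax-based RPMI medium with compound for one erythrocytic cycle. Activity is scored as loss of luminescent signal.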
HCV inh: qHTS Assay for Inhibitors of Hepatitis C Virus (HCV) | Huh7.5.1 HCVcc-Cre infection, luciferase reporter, 44 h | Potency, µM (doses to about 41.8 µM), inactives show top-dose activity change, negative = inhibition, usual class: inhibitors | hit rate 3.4% among 340,000 | AID 651820, 2012; also: % is scaled to controls: 0 for no effect and ±100 for the full control effect
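Cells seeded at 1,000/well and cultured 4 h, then compounds added followed by HCVcc-Cre virus (~0.5 moi). After 44 h further culture, luciferase substrate was added, plates held 15 min at room temperature, and luminescence read for 15 sec.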
Pf growth 96h: Primary qHTS for delayed death inhibitors of the malarial parasite plastid, 96 hour incubation. Potency, µM (titrated, usually from 28.7 µM), without a hit: top-dose activity change, negative = inhibition, usual class: inhibitors. P. falciparum luciferase reporter growth, 96 h. hit rate 6.9% among 320,000; also: % is scaled to controls: 0 for no effect and ±100 for the full control effect
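Cell-based qHTS: luciferase-tagged P. falciparum in erythrocytes (2% hematocrit, 0.05% parasitemia final) incubated with compounds for 96 hours, 37 C, 5% CO2; luciferase detection reagent then added and luminescence measured.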
Vaccinia mCherry: qHTS for Stage-Specific Inhibitors of Vaccinia Orthopoxvirus: mCherry Reporter Primary qHTS | Vaccinia virus mCherry reporter infection, fluorescence | Potency, µM (highest dose often 36.5 µM), for inactives: top-dose activity change, negative = inhibition, actives largely listed as inhibitors | hit rate 0.63% among 310,000 | AID 720579, 2013; calls by dose curve; tested in A549 cells; also: % is scaled to controls: 0 for no effect and ±100 for the full control effect; nearly all actives have a fitted effect of over 35% in size
NS1 inh: qHTS Assay for Inhibitors of Influenza NS1 Protein Function; Potency, µM (highest dose often 46.1 µM), for the others: at the top dose activity, positive = more growth; hit rate 0.4% among 270,000; AID 2326, 2010; calls by dose curve; also: actives are rising curves; nearly all actives have a fitted effect of over 50% in size
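In this qHTS, NS1 from influenza A is expressed in budding yeast, where it slows growth. Cells are switched from glucose to 2% galactose medium (pH 6.0, -URA), treated with compound, and growth recovery is read at OD600.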
VACV Venus inh: qHTS for Stage-Specific Inhibitors of Vaccinia Orthopoxvirus: Venus Reporter Primary qHTS. Vaccinia virus Venus reporter expression, fluorescence. Potency, µM (highest dose often 36.5 µM), for inactives: top-dose activity change, negative = inhibition, hits mostly inhibitors. hit rate 0.46% among 330,000. AID 720580, 2013; calls by dose curve; tested in A549 cells; also: % is scaled to controls: 0 for no effect and ±100 for the full control effect; nearly all actives have a fitted effect of over 30% in size
An asterisk follows results filed as active; i = inactive; ? = inconclusive; nt = not tested or not shown; [ ] = another dose, or the depositor's remark. In the library only some 11% were active in any assay of this set; here they are far more common. Unless noted, calls follow the shape of the dose curve; as a rule, active = well fitted inhibition curve with a large enough effect; inconclusive = small, poorly fitted or top-dose-only effect, or another doubt; inactive = no such curve, though single readings can be large or run the other way. Potency is read from the fitted curve at half-maximal effect.

SMILES | Pf growth 48h | HCV inh | Pf growth 96h | Vaccinia mCherry | NS1 inh | VACV Venus inh
CS(=O)(=O)c1nc2ccccc2n1Cc1ccccc1 | -15% | 15% | -5% | nt | -13% | nt
CN1CCN(S(=O)(=O)c2ccc(Cl)cc2)CC1 | -20% | 14% | 1.9µM* | i | 25% | -10%
C=C(c1ccccc1C)[n+]1ccccc1 | 4.7µM* | ? | 1.7µM* | -12% | 7% | -29%
CCOC(=O)c1cnc2ccccc2c1Nc1ccc2c(c1)OCCO2 | 4.1µM* | ? | -1% | i | -20% | -13%
CSc1ccccc1OCc1cc(C(=O)NCCCc2ccccc2)no1 | -13% | nt | ? | -14% | 10% | -23%
N#Cc1ccc(C23CC4(C2)[C@H](CN(Cc2ccc(C(F)(F)F)cc2)[C@@H]4c2ccccc2)C3c2ccc(C(F)(F)F)cc2)cc1 (stereo partly drawn) | -20% | 4% | -18% | i | 7% | -8%
CCOc1ccccc1Nc1cc(C)nc2nc(C)nn12 | 23% | -4% | -14% | 0% | ? | 0%
OC(COc1c(F)cc(Br)cc1F)CN1CCOCC1 (stereo not drawn) | 24% | 17% | 5% | nt | 7% | nt
COc1ccc(Nc2nc(N)nc(CSc3nnc(C)s3)n2)cc1 | 109% | 7% | ? | -13% | -5% | -2%
C[C@H](O)[C@@H]1C(=O)N2CCc3c([nH]c4ccccc34)[C@@H]2C[C@@H]1N(C)C(=O)Nc1ccccc1 | nt | nt | nt | ? | nt | -27%
Cc1cccc(NC(=O)c2cnc3ccccn3c2=O)c1 | 188% | 6% | 12µM* | 19% | -7% | 4%
CC(C)n1c(O)c(N=NC(=O)CNC(=O)Cc2ccc(Cl)cc2)c2ccccc21 | -10% | ? | -18% | nt | 4% | nt
CC(C)(C)/C=N/NC(=O)CNC(=O)c1ccc2c(c1)OCCO2 | -11% | 9% | ? | i | 9% | -14%
c1ccc(-c2ccc(C3=Nn4c(nnc4-c4cccs4)SC3)cc2)cc1 | 9.3µM* | ? | 13µM* | -5%[7.34 µM] | 1% | -8%[7.34 µM]
Cc1cc(-c2nc3ccccc3s2)ccc1N | nt | -17% | nt | -22% | nt | -19%
COc1cccc(OC)c1C(=O)Nc1cc(Cl)ccc1N1CCOCC1 | 0% | 12% | 26% | -9%[1.46 µM] | -16% | -15%
O=C(Cc1ccc(S(=O)(=O)N2CCOCC2)s1)N(Cc1ccccc1)c1ccccc1 | 9.3µM* | -7% | 2.3µM* | -17% | nt | -11%
Cc1cc(C)n(/N=C/c2ccc(C(C)C)cc2)c(=O)c1C#N | 1.9µM* | 11% | ? | i | -35% | -12%
CCN(CC(=O)NCc1ccc(Cl)cc1)C(=O)CSc1ccc(F)cc1 | 1% | ? | -2% | -25% | nt | -24%
CSc1ccc(-c2sc(Nc3ccccc3)n[n+]2-c2ccc(F)cc2)cc1 | ? | -27% | 35% | -14% | 3% | -15%
O=C(c1cc2ccccc2oc1=O)N(Cc1ccccc1F)C1CCS(=O)(=O)C1 (stereo not drawn) | 19% | 10% | 5.2µM* | nt | 1% | nt
CCC(C(=O)NC(C)(C)C)N(Cc1cccs1)C(=O)CNS(=O)(=O)c1ccccc1 (stereo not drawn) | 2.3µM* | 11% | -25% | nt | 0% | nt
CCSC1=C(C#N)C(c2cccc(Br)c2)CC(=O)N1 (stereo not drawn) | 6.6µM* | -5% | 13% | -16% | -4% | -10%
Cn1ccnc1SCC(=O)Nc1cccc(C(F)(F)F)c1 | 36% | -19% | ? | -3% | -9% | 0%
Cc1ccc(C(=O)O/N=C(\N)c2ccc(Br)cc2)cc1 | nt | 12% | 13% | -18% | -121% | -9%
CS(=O)(=O)c1ccc(Cl)c(NC(=O)CSc2nc3ccccc3c(=O)n2CCCN2CCOCC2)c1 | ? | -22% | 7.4µM* | nt | 0% | nt
Cc1ccc(S(=O)(=O)N2CCC(C(=O)NCC3CC3)CC2)cc1 | 5.9µM* | 2% | 0% | -8% | -8% | 0%
CCN1C(=O)[C@H]2[C@H]3[C@H](O)[C@H](O)C/C(=N\OC[C@@H](C)[C@H](OCc4ccccc4)C(C)C)[C@@H]3CC[C@H]2C1=O | 10µM* | 1%[8.37 µM] | ? | nt | -25% | nt

Screening data: PubChem, National Center for Advancing Translational Sciences (NCATS)
